13 compounds from PubChem BioAssay (NCI) can be followed below.

What all share (assay): NCI-60 one-dose screen, 48 h (100 = growth as untreated, 0 = no growth, -100 = all killed)
What all share (settings): 10 µM unless noted

Assay [1] concerns DU-145 prostate.
The subject of assay [2] is K-562 leukemia.
Assay [3] deals with MALME-3M melanoma.
Assay [4] deals with MDA-MB-231 breast.
Assay [5] concerns RXF 393 renal.
Assay [6] concerns SF-268 CNS.
Assay [7] concerns SF-295 CNS.
The test system of assay [8] is SF-539 CNS.
For assay [9], the system named is UACC-257 melanoma.
Assay [10] concerns M14 melanoma.

The structures appear in SMILES notation. This is part of a sample that, as a whole, favours compounds with a hit. Of some 83,000 tested, about 20% had one in any assay.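 The endpoint reported here, percent growth, reads 100 for growth as untreated, 0 for no net growth and -100 for all cells dead.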 A number with no mark means an inactive call. Active and inactive are the calls of the source. Rule for the calls: active = growth percent below 10; inactive = the rest.

As for `O=C(O)c1cn(C2CC2)c2cc(N3CCN(C(=O)CSc4nnc(-c5ccc(Cl)cc5)n4-c4ccccc4)CC3)c(F)cc2c1=O`, the growth in [1] is 108%; in [2], 96.1%; in assay [3], 114%; in assay [4], 106%; in assay [5], 113%; in [6], 103%. Also, the growth in assay [7] is 107%; in assay [8] it was 105%; in assay [9], 96.4%; in [10], 109%.
`[2H]c1cc2c(c([2H])c1F)/C(=C/c1[nH]c(C)c(C(=O)NCCN(CC)CC)c1C)C(=O)N2`: the growth in assay [1] was 34.6%; in [2], 55.3%; in [3], 10.8%; in assay [4], 67.7%; in assay [5], 25%; in [6] it was 57.7%. Further, the growth is 85.1% in [7], 45.3% in [8], 69.2% in assay [9] and 20.6% in assay [10].
Turning to `O=C1Nc2ccc(Cl)cc2/C1=N/c1nc(-c2ccc(Cl)cc2)cs1`, the growth in [1] was 26.2%; in assay [2], 5.94% (active); in assay [3], 22.2%; in assay [4] it was -22.8% (active); in assay [5] it was -19.7% (active); in assay [6], 21.6%. Further, the growth is 14.3% in assay [7], -6.26% (active) in [8], -2.07% (active) in [9] and 1.32% (active) in assay [10].
As for `C=C(C)[C@@H]1CC[C@]2(C(=O)NCCCO)CC[C@]3(C)[C@H](CC[C@@H]4[C@@]5(C)CCCNC(C)(C)[C@@H]5CC[C@]43C)[C@@H]12`, the growth was 89.1% in assay [1]; 3.26% (active) in [2]; -74.4% (active) in assay [3]; 49% in [4]; 58.2% in assay [5]; 77.9% in assay [6]. Besides, the growth in assay [7] was 89.3%; in assay [8], 70.4%; in [9] it was -44.2% (active); in assay [10], 33.7%.
Turning to `CC(=O)OCC1SC(OC(C)=O)C(NC(=O)/C=C/CCl)C(OC(C)=O)C1OC(C)=O` (stereo not given), the growth in assay [1] was 104%; in assay [2], 91.6%; in assay [3], 99.6%; in assay [4], 102%; in assay [5], 108%; in assay [6], 97.9%. Further, the growth is 111% in assay [7], 109% in assay [8], 83% in [9] and 93.6% in assay [10].
Take `COc1cc(/C=C/C(=O)c2ccc(NC(=O)CSc3nnc(-c4cc(OC)c(OC)c(OC)c4)n3-c3ccccc3)cc2)cc(OC)c1OC`: the growth was 26.5% in assay [1]; 6.66% (active) in [2]; 67.7% in assay [3]; 42.7% in assay [4]; -55.4% (active) in [5]; 34.3% in assay [6]. Moreover, the growth in assay [7] is 17.7%; in assay [8] it was 18.6%; in [9] it was 45.8%; in assay [10], -9.25% (active).
In the case of `CSc1nc(-c2cccs2)c2c(N)[nH]nc2n1`, the growth was 107% in [1]; 88.4% in assay [2]; 121% in assay [3]; 97.9% in assay [4]; 114% in assay [5]; 105% in assay [6]. In addition, the growth in assay [7] is 102%; in assay [8], 93%; in assay [9], 114%; in [10], 126%.
For the compound `O=C(C[n+]1cccc2cc(Cl)ccc21)c1ccc2c(c1)CCCC2`, the growth in assay [1] was 10.5%; in assay [2], 10.6%; in assay [3], -30.9% (active); in assay [4] it was 5.63% (active); in [5] it was 62%; in [6], 27.6%. Further, the growth was 47.2% in assay [7], -10.9% (active) in assay [8], 5.48% (active) in assay [9] and 32.6% in [10].
As to `O=c1[nH]c2ccccc2cc1-c1nc2ccc(Cl)cc2[nH]1`, the growth in [1] was 38.2%; in assay [2], 13.7%; in assay [3] it was 61.7%; in assay [4], 44.9%; in [5], 63%; in [6] it was 50.7%. Also, the growth in [7] is -7.79% (active); in assay [8], 49%; in assay [9] it was 91.5%; in [10], 40.8%.
For `Cc1nn(-c2ccc(-c3ccc(OC(F)(F)F)cc3)cc2)c2nc(-c3ccccc3)nc(N)c12`, the growth in assay [1] was 104%; in assay [2], 93.1%; in assay [3], 118%; in [4], 85.1%; in assay [5], 104%; in assay [6], 97.2%. Besides, the growth in assay [7] is 110%; in assay [8], 100%; in [9], 101%; in [10] it was 102%.
As to `COc1cc(NCC(=O)Nc2cc(Nc3ccc(C)cc3)ncn2)c(Cl)c(OC)c1Cl`, the growth in [1] is 102%; in [2], 80.6%; in assay [3] it was 111%; in assay [4], 64.2%; in [5] it was 118%; in assay [6], 88.6%. Also, the growth in assay [7] was 82.8%; in [8], 95.5%; in assay [9], 89%; in assay [10] it was 88.4%.
On to `CCC[S@](=O)c1ccc2nc(NC(=O)OC)[nH]c2c1`, for which the growth in [1] is 106%; in [2], 92.3%; in assay [3], 104%; in [4], 96.4%; in assay [5], 115%; in [6], 102%. Also, the growth in assay [7] was 99.9%; in assay [8] it was 96.6%; in [9], 69.3%; in [10] it was 98.9%.
Turning to `O=C(Nc1ccc(N=Cc2ccccc2O)cc1)NC1C=c2ccccc2=CC1` (stereo not given), the growth is 102% in [1]; 87% in assay [2]; 99.1% in assay [3]; 92% in [4]; 108% in [5]; 91.9% in assay [6]. Further, the growth in [7] was 102%; in assay [8], 100%; in [9], 91.6%; in [10], 110%.
